Compound activity (PubChem BioAssay)
Compounds with a hit are over-represented: about 9.4% of the library has one in this group of screens.
NPC1 prom act – qHTS Assay for NPC1 Promoter Activators; Huh7 NPC1 promoter luciferase reporter, 24 h; Potency, µM (series often up to 9.22 µM), inactives show top-dose activation, hits mostly activators; 320,000 tested, 2.4% active; further: % of control where 0% means no effect; nearly all actives have a fitted effect of over 60% in size
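Stable NPC1-promoter luciferase Huh7 line; cpd (DMSO) 24 h, 37 °C, 5% CO2; Amplite luciferase reagent 10 min RT; luminescence readout. qHTS format.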
ELG1 genotox – qHTS screen for small molecules that induce genotoxicity in human embryonic kidney (HEK293T) cells expressing luciferase-tagged ELG1; HEK293T ELG1-luciferase reporter, luminescence, 16 h; Potency, µM (doses to about 46 µM), inactives show at the top dose activity change, positive = activation, hits mostly activators; 330,000 tested, 1.3% active; further: % of control where 0% means no effect; nearly all actives have a fitted effect of over 60% in size
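Reporter readout depends on ELG1 protein level, which increases with genetic stress. After 16 hr compound exposure at 37 °C, luciferase activity was quantified using ONE-Glo.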
ELG1 repair inh – qHTS screen for small molecules that inhibit ELG1-dependent DNA repair in human embryonic kidney (HEK293T) cells expressing luciferase-tagged ELG1; HEK293T ELG1-luciferase reporter, luminescence, 16 h; DNA damage induced by 5-fluorouridine; 330,000 tested, 2.3% active; Potency, µM (series often up to 46.1 µM), for the others: top-dose activity change, negative = inhibition, most hits filed as inhibitors; AID 504467, 2011; further: on the % scale 0 is the no-effect control and ±100 the full control effect; nearly all actives have a fitted effect of over 55% in size
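5-Fluorouridine DNA damage + compound/DMSO, 2,000 cells/well, 16 h, 37 °C/5% CO2. ONE-Glo, 30 min RT, luminescence. Readout = decrease in reporter signal.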
FLuc modulator – qHTS profiling assay for firefly luciferase inhibitor/activator using purifed enzyme and Km concentrations of substrates (counterscreen for miR-21 project); Potency, µM (series often up to 57.5 µM), without a hit: at the highest dose activity change, negative = inhibition, actives largely listed as inhibitors; 360,000 tested, 6.9% active; Luciferin 4-monooxygenase (Photinus pyralis), P08659; purified FLuc, Km substrates, luminescence inhibition; AID 588342, 2011;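 further: plate controls were vehicle for no effect and reference inhibitor for full effect; nearly all actives have a fitted effect of over 55% in size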
Target sequence (P08659 whole entry, looked up): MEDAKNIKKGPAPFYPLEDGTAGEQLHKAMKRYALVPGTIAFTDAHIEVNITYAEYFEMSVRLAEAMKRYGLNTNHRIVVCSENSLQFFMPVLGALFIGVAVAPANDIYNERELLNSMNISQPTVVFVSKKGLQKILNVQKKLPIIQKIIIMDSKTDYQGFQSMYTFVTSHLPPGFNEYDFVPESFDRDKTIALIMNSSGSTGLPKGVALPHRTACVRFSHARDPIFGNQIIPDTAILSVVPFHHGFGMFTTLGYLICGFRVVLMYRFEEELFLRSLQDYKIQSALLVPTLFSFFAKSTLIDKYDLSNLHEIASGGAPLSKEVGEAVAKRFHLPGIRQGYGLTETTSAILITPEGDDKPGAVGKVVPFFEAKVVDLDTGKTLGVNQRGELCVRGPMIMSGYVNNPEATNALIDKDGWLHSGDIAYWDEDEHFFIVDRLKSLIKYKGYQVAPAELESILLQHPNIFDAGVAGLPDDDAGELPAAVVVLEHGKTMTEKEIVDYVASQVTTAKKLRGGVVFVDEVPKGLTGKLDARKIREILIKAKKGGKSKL
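Purified P. pyralis luciferase, 10 nM final, with Km-level 10 uM D-luciferin and 10 uM ATP in 50 mM Tris acetate pH 7.5, 10 mM Mg acetate, 0.01% Tween-20, 0.05% BSA; 6-point qHTS titration about 60 µM downward; luminescence read.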
SMN2 splice enh – qHTS Assay for Enhancers of SMN2 Splice Variant Expression. HEK293 SMN2-luciferase splicing reporter, luminescence, 30-36 h. Potency, µM (doses to about 46.1 µM), for the others: at the highest dose activity change, positive = activation, usual class: activators. 210,000 tested, 2.8% active; further: % of control where 0% means no effect; nearly all actives have a fitted effect of over 55% in size
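HEK293 cells carry an SMN2 […]–luciferase reporter in which exon 7 inclusion puts luciferase in frame. Cells were plated 10-12 h before compound addition, then incubated 30-36 h at 37C. ONE-Glo luminescence was read; sodium butyrate at 4.5 mM final served as control.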
Rab9 promoter act – qHTS Assay for Rab9 Promoter Activators. Potency, µM (series often up to 9.22 µM), without a hit: at the highest dose activation, negative = inhibition, usual class: activators. Huh7 Rab9 promoter-luciferase reporter, luminescence, 24 h. AID 485297, 2010. 320,000 tested, 2.8% active; further: % of control where 0% means no effect; nearly all actives have a fitted effect of over 60% in size
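Promoter activation is measured as luciferase luminescence in Huh7 cells stably transfected with a Rab9 promoter–luciferase construct, following 24 h compound exposure at 37 °C and 10 min reagent incubation at ambient temperature.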
Numbers without * were called inactive; [ ] = another dose, or the depositor's remark. The call rests on the fitted dose curve; in most records, active means well fitted curve in the direction sought with a large enough effect; inconclusive means small, poorly fitted or top-dose-only effect, or another doubt; inactive means no such curve, though single readings can be large; an effect the other way counts as inactive or inconclusive. Potency means the concentration at half of the fitted maximal effect.

Screening Cn1c(=O)[nH]c(=O)c2c1nc(CN1CCN(c3ccccc3F)CC1)n2Cc1ccc(F)cc1 returned FLuc modulator -1.1% and SMN2 splice enh 27.3%.
`Cc1ccc2nc(N/N=C/c3ccco3)cc(C)c2c1` gave NPC1 prom act 2.82µM*, ELG1 genotox 9.2%, ELG1 repair inh inconclusive, FLuc modulator 2.69µM* and Rab9 promoter act 2.51µM*.
`COC(=O)c1sc(N2C(=O)C(O)=C(C(=O)c3ccc(C)o3)C2c2ccc([N+](=O)[O-])cc2)nc1C` (centres undefined) gave NPC1 prom act 3.55µM*, ELG1 genotox inconclusive, ELG1 repair inh inconclusive, FLuc modulator 19µM* and Rab9 promoter act 1.78µM*.
For CCOc1ccc(OCC)c(NC(=O)C2CCN(S(=O)(=O)c3ccc(Br)s3)CC2)c1 the results were FLuc modulator 1.1% and SMN2 splice enh -2.6%.
Screening CCOc1ccc(OCc2ccc(C(=O)NCc3cccnc3)o2)cc1 returned NPC1 prom act 19.7%, ELG1 genotox 0.7%, ELG1 repair inh 18.9%, FLuc modulator -8.2%, SMN2 splice enh -31.6% and Rab9 promoter act 19.6%.
For c1ccc(Oc2cc(-c3ccccc3)ncn2)cc1 the results were NPC1 prom act inconclusive, ELG1 genotox inconclusive, ELG1 repair inh inconclusive, FLuc modulator 15.1µM*, SMN2 splice enh inconclusive and Rab9 promoter act inconclusive.
`CC(=O)Nc1ccc(NC(=O)c2cc(-c3ccc(C)c(C)c3O)n[nH]2)cc1` gave NPC1 prom act 10.0%, ELG1 genotox -15.8%, ELG1 repair inh -16.2%, FLuc modulator 5.36µM* and Rab9 promoter act 19.6%.
Screening CCOc1ccc(NC(=O)CC2C(=O)N(c3ccccc3)C(=O)N2C2CCCCC2)cc1 (centres undefined) returned FLuc modulator 1.2% and SMN2 splice enh -2.3%.
`O=C1CCCC1C(=O)Nc1ccc2ccccc2c1` (centres undefined) gave NPC1 prom act 16.2%, ELG1 genotox 10.9%, ELG1 repair inh inconclusive, FLuc modulator 16.9µM* and Rab9 promoter act 14.5%.
`Cc1ccc(NC(=O)CN2C(=O)CSc3ccc(S(=O)(=O)N4CCCC4)cc32)cc1F` gave FLuc modulator 5.0%.
Screening CC(C)Oc1cccc(C(=O)NC2=NCCS2)c1 returned NPC1 prom act 3.16µM*, ELG1 genotox -17.3%, ELG1 repair inh inconclusive, FLuc modulator 19µM*, SMN2 splice enh 5.01µM* and Rab9 promoter act 3.98µM*.
`CCCNC(=O)c1cc(-c2ccco2)on1` gave NPC1 prom act inconclusive, ELG1 genotox 16.4µM*, ELG1 repair inh inconclusive, FLuc modulator 16.9µM*, SMN2 splice enh 17.8µM* and Rab9 promoter act 3.55µM*.
Screening Cc1ccc(C(=O)N/N=C\c2ccccn2)cn1 returned NPC1 prom act 9.4%, ELG1 genotox 0.3%, ELG1 repair inh -11.7%, FLuc modulator 19µM* and Rab9 promoter act -0.6%.
`CCOc1ccc(NC(=O)CC2C(=O)N(c3ccc(C)cc3)C(=O)N2C2CCCCC2)cc1` (centres undefined) gave FLuc modulator inconclusive and SMN2 splice enh 16.7%.
N#CC(=C(\N)Sc1ccccc1N)/C(C#N)=C(/N)Sc1ccccc1N was read as NPC1 prom act -0.6%[46.1 µM], SMN2 splice enh -12.8% and Rab9 promoter act -11.3%[46.1 µM].
Screening O=S(=O)(NCC(c1ccco1)N1CCN(c2ccccc2F)CC1)c1ccc2c(c1)OCCO2 (centres undefined) returned NPC1 prom act 12.7%, ELG1 genotox -1.6%, ELG1 repair inh 16.4µM*, FLuc modulator -0.2%, SMN2 splice enh -31.9% and Rab9 promoter act -6.9%.
O=C(Nc1nc(COc2ccccc2)cs1)c1ccccc1F was read as NPC1 prom act 7.8%, ELG1 genotox 8.9%, ELG1 repair inh inconclusive, FLuc modulator 26.9µM*, SMN2 splice enh -43.1% and Rab9 promoter act 0.7%.
Screening Cc1ccc(-n2nc3c(N4CCC(C(=O)NCc5cccc(F)c5)CC4)nnc(C)c3c2C)cc1 returned NPC1 prom act -3.2%, ELG1 genotox 6.9%, ELG1 repair inh 16.4µM*, FLuc modulator 4.2% and Rab9 promoter act -15.3%.
For N/C(=N\N=C/c1ccc(Br)cc1)N/N=C\c1ccc(Br)cc1 the results were NPC1 prom act 1.3%, ELG1 genotox 2.1%, ELG1 repair inh 14.4%, FLuc modulator 10.7µM*, SMN2 splice enh -8.3% and Rab9 promoter act inconclusive.
Cc1ccc(Cn2c(=O)n(CCc3ccccc3)c(=O)c3sc4ccccc4c32)cc1 was read as FLuc modulator -9.4% and SMN2 splice enh 5.2%.
CN1CCN(C(=O)c2cc(COc3ccccc3)on2)[C@@H](c2ccccc2)C1 was read as NPC1 prom act 3.55µM*, ELG1 genotox 13µM*, ELG1 repair inh inconclusive, FLuc modulator 9.53µM* and Rab9 promoter act 2µM*.
Screening COc1cccc(-n2nnnc2SCC(=O)Nc2nc3c(s2)CCCC3)c1 returned NPC1 prom act 3.8%, ELG1 genotox -4.0%, ELG1 repair inh inconclusive, FLuc modulator inconclusive, SMN2 splice enh -82.4% and Rab9 promoter act -4.4%.
`CCOC(=O)c1cc(-c2ccc(OC)cc2)nc2c1c(C)nn2CCC#N` gave NPC1 prom act 7.6%, ELG1 genotox -17.7%, ELG1 repair inh 3.66µM*, FLuc modulator -0.3%, SMN2 splice enh -25.8% and Rab9 promoter act -14.1%.
For O=C(OCc1ccc(F)cc1)c1cccnc1Cl the results were NPC1 prom act -2.5%, ELG1 genotox 0.5%, ELG1 repair inh 1.6%, FLuc modulator -1.5% and Rab9 promoter act -0.5%.
Cc1ccc(Nc2nnc(SCC(=O)Nc3cccc(S(=O)(=O)NC4=NCCCCC4)c3)s2)cc1 was read as NPC1 prom act 10.6%, ELG1 genotox 4.7%, ELG1 repair inh -4.6%, FLuc modulator 1.9µM*, SMN2 splice enh 12.2% and Rab9 promoter act 0.9%.
For Cc1cc2ncc(-c3ncc(C(F)(F)F)cc3Cl)cn2n1 the results were NPC1 prom act 0.708µM*, ELG1 genotox inconclusive, ELG1 repair inh inconclusive, FLuc modulator 1.35µM*, SMN2 splice enh 1.26µM* and Rab9 promoter act 0.398µM*.
Screening COc1cc(C#Cc2c(-c3cncn3C)n(C)c3ccc(-c4ccc(OC)nc4)cc23)cc(OC)c1 returned NPC1 prom act -3.3%, ELG1 genotox -12.8%, ELG1 repair inh 7.3µM*, FLuc modulator inconclusive and Rab9 promoter act -0.8%.
For COc1ccc(OC)c(NC(=O)CSc2cn(CC(=O)N3CCOCC3)c3ccccc23)c1 the results were FLuc modulator 6.0%.
